Hit rate of the full screen: of about 370,000 compounds, about 4,700 (1.3%) were called active. Only a selection was taken, and actives are over-represented in it overall. Unmarked numbers belong to inactive results.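 The calls were made as follows: active = inhibition above the plate cutoff, the mean of all test compounds on that plate plus 3 SD (cut at about 35% in these data); inactive = the rest.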
assay: small molecules binding CAG repeat RNA – biochemical, fluorescence, primary screen (AID 651821); conditions: r(CAG) RNA repeat, TO-PRO-1 dye displacement fluorescence; at 3 µM; active compounds read high;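 also: 0% = DMSO alone and 100% = 100 µM mitoxantrone as full dye displacement; higher means more dye released from RNA so lower well fluorescence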

Row | Structure (SMILES) | inhibition
1 | C[C@@H](CN1C2=NC[C@@H](Cc3ccccc3)N2C[C@H]1Cc1ccc(O)cc1)NC(=O)CCC1CCCCC1 | 10.8%
2 | COc1ccc(-c2nc3ccc(Br)cn3c2Cc2ccc(C)cc2)cc1OC | 40.1% (active)
3 | O=C(NC(=S)Nc1ncccn1)c1ccccc1Br | -2.07%
4 | C=CC[C@]12C[C@@]3(O[C@H](c4ccc(C(F)(F)F)cc4)N=C3C[C@H](c3ccc(OC)cc3)[C@H]1C)N(C1CCN(Cc3ccccc3)CC1)C2=O | 5.05%
5 | CCN(CC)C(=O)CC[C@@H]1CC[C@]2(CCCN(S(=O)(=O)C3CCCCC3)C2)O1 | -0.19%
6 | COC(=O)[C@]12C[C@H](CC(=O)NCc3ccc(OC)c(OC)c3)C(=O)N(Cc3ccccc3)C1=C[C@H](C(C)C)O[C@@H]2C1CC1 | 1.35%
7 | CC1CCCN(c2cccc3c2S(=O)(=O)N(Cc2ccc(F)cc2)[C@@H](C)[C@H](c2ccccc2)O3)C1 (stereo not given in full) | 1.44%
8 | C[C@H]1CN([C@@H](C)CO)C(=O)CCCn2nncc2CO[C@@H]1CN(C)Cc1ccc(Oc2ccccc2)cc1 | 1.78%
9 | Cc1cc(F)ccc1S(=O)(=O)Nc1ncnc2scc(-c3ccc(F)cc3)c12 | 40.3% (active)
10 | COC(=O)[C@H](C(C)C)N1CCc2nnn(Cc3ccc(C)cc3)c2-c2ccccc2S1(=O)=O | -0.02%
11 | Cc1nn2c(c1-c1ccccc1)N=C(c1ccco1)CC2c1ccccc1 (stereo not given) | 11.8%
12 | O=C(Nc1cccc(F)c1)c1cc(-c2ccco2)nc2ccccc12 | 35% (active)
13 | CN(C)Cc1ccc(F)cc1Sc1cc(Cl)ccc1Cl | -7.65%
14 | Cc1ccc(-c2csc(NCCc3nc4cc(Cl)c(Cl)cc4n3CCOCCO)n2)cc1 | 17.1%
15 | CCCc1cc(=O)[nH]c(SCC(=O)N2C(C)CCCC2C)n1 (stereo not given) | -1.93%
16 | O=C(NC(=S)N1CCc2ccccc21)c1ccco1 | 0.88%
17 | O=C1[C@@H](c2ccccc2)[C@@H](c2ccccc2)N1c1ccccc1 | 2.62%
18 | COC(=O)[C@]12C[C@H](CC(=O)NCCCN3CCCC3=O)C(=O)N(CCc3ccc(OC)c(OC)c3)C1=C[C@H](COCc1ccccc1)O[C@@H]2C | 3.23%
19 | CCOC(=O)c1c(-c2ccc(C)cc2C)csc1NC(=O)CSc1nnnn1C | 1.95%
20 | CCOC(=O)c1ccc(N/C(=N/S(=O)(=O)c2ccccc2)c2ccccc2)cc1 | 0.82%
21 | O=C(Nc1c(Cl)c(C2CC2)nn1-c1ccccc1)C(Cl)(Cl)Cl | 2.42%
22 | COc1ccc(C(C(=O)NCc2ccccc2)n2c(=O)c(-c3ccccc3)nc3ccccc32)cc1 (stereo not given) | 7.82%
23 | Cc1c(Cl)cccc1NC(=O)CCC(=O)N/N=C/c1ccco1 | -4.6%
24 | O=C(CCS(=O)(=O)c1ccccc1)Nc1ccc(Cl)c(Cl)c1 | 5.15%
25 | COC(=O)[C@]12C[C@H](CC(=O)NCCC(C)C)C(=O)N(CCc3ccc(OC)c(OC)c3)C1=C[C@H](C(C)(C)C)O[C@@H]2C | 0.35%
26 | COc1ccc(-c2csc3ncnc(Oc4ccc5c(C)cc(=O)oc5c4)c23)cc1 | 0.56%
27 | Cc1c(Cl)c([N+](=O)[O-])nn1Cc1ccc(C(=O)N/N=C\c2cc(Cl)ccc2O)o1 | 7.06%
28 | CC1=CC2=NC(=O)/C(=C/c3coc4ccccc4c3=O)C(=N)N2O1 | -66.6%

Row | Structure (SMILES) | inhibition
29 | COC[C@@H]1CCCN1c1ccc2c(c1)O[C@H](C)CCN(C1CC1)S2(=O)=O | 0.67%
30 | Cc1ccc(-n2c(SCC(=O)Nc3ccc(S(=O)(=O)Nc4nccs4)cc3)nnc2-c2ccccn2)cc1 | 69.8% (active)
31 | C=CCN1[C@H](CC(C)C)COc2cccc(N3CCCC3)c2S1(=O)=O | 8.14%
32 | N#Cc1ccccc1OC[C@@H](O)CN1CCC(C(O)(c2ccccc2)c2ccccc2)CC1 | 2.31%
33 | COC(=O)c1cnn2c(C(F)(F)F)cc(-c3ccco3)nc12 | 10.2%
34 | CCc1nnc(NS(=O)(=O)c2ccc(NC(=S)NC(=O)c3cccs3)cc2)s1 | 59% (active)
35 | CN[C@H]1C[C@H]2c3[nH]c4c(-c5ccccc5)cccc4c3CCN2C(=O)[C@H]1[C@H](C)O | 1.12%
36 | Cc1ccc(C(=O)O)c(NC=O)c1OCc1ccccc1 | 0.76%
37 | CCOc1ccc(-n2c(SCC(=O)Nc3cc(C(=O)O)ccc3Cl)nc3ccccc3c2=O)cc1 | 46.3% (active)
38 | O=C(NCc1ccccc1)[C@@H]1CCCN1C(=O)[C@H]1CCCN1C(=O)c1cccc(Cl)c1 | -1.13%
39 | Oc1ccc(-c2[nH]ncc2-c2nc3ccccc3s2)c(O)c1 | 34.9% (active)
40 | Cc1nc(C)c(-c2nnc(-c3cccc(S(=O)(=O)N(C)C)c3)o2)cc1C(=O)NN | 10.6%
41 | Cc1c(CCC(=O)N[C@@H](CC(C)C)C(=O)O)c(=O)oc2c(C)c3oc4c(c3cc12)CCCC4 | 38.4% (active)
42 | CCc1ccc(C(=O)CSc2nnc(C)c(=O)[nH]2)cc1 | 1.9%
43 | CCOc1ccc(-n2c(O)c(/C=N/Nc3nnc(C)c(=O)[nH]3)c3ccccc3c2=O)cc1 | 47.2% (active)
44 | O=C(CSc1nnc(SCc2ccc(Cl)cc2)s1)N/N=C/c1ccccc1Cl | 5.04%
45 | Cc1oc2cc([N+](=O)[O-])c(O)c([N+](=O)[O-])c2c1C(=O)c1ccc(Br)cc1 | 67.6% (active)
46 | Nn1c(SCC(=O)N2c3ccccc3Sc3ccccc32)nnc1-c1n[nH]c2c1CCC2 | 12.9%
47 | Cc1ccc(-n2c(SCC(=O)Nc3cccc4ccccc34)nnc2-c2ccco2)cc1 | 6.64%
48 | C=CCn1c(=S)[nH]c2scc(-c3ccco3)c2c1=O | 51.7% (active)
49 | c1csc(-c2nnc(SCc3nc4ccccc4[nH]3)o2)c1 | 0.42%
50 | CC(C)CC(=O)N/C(N)=N/c1nc2ccccc2s1 | 0.1%
51 | O=C(NC1CCCCN(Cc2cccc(C(F)(F)F)c2)C1=O)c1ccccc1I (stereo not given) | -0.65%
52 | CCOC(=O)N1CCN(C(=O)C[C@H]2C[C@@]3(C(=O)OC)C(=C[C@H](C4CCCC4)O[C@@H]3C)N(Cc3ccccc3)C2=O)CC1 | 1.98%
53 | CCCC(=O)N1CCC1(C)C(=O)NS(=O)(=O)c1ccc(Cl)cc1 (stereo not given) | 3.6%
54 | COc1ccc(CCNS(=O)(=O)c2ccc(Cl)s2)cc1OC | -4.15%
55 | CC1=C(C(=O)N(C)C)C(c2ccccc2OC(F)F)NC(=O)N1 (stereo not given) | -5.88%

Reference: PubChem BioAssay AID651821 (The Scripps Research Institute Molecular Screening Center, 2012)
